LASV entry inh: blocks Lassa virus binding to or entry into cells | Lassa virus pseudotype entry inhibition, cell reporter | Potency, µM (doses to about 37.9 µM), for the others: at the top dose activity change, negative = inhibition, usual class: inhibitors | 300,000 compounds, 1.2% hits | AID 540256; calls by dose curve; tested in HEK293 cells; further: potency means the concentration at half of the fitted maximal effect; nearly all actives have a fitted effect of over 50% in size
MARV entry inh: Marburg virus entry inhibition; Potency, µM (top dose mostly 37.8 µM), for inactives: at the top dose activity change, negative = inhibition, most hits filed as inhibitors; Marburg virus pseudotyped entry inhibition, cell reporter; AID 540276; 300,000 compounds, 1.8% hits; calls by dose curve; tested in HEK293 cells; further: potency means the concentration at half of the fitted maximal effect
FMDV antiviral: antivirals against foot and mouth disease virus. FMDV antiviral cell-based qHTS. Potency, µM (highest dose often 57.9 µM), for the others: top-dose activity change, negative = inhibition, actives largely listed as inhibitors. 410,000 compounds, 1.2% hits; calls by dose curve; tested in HEK293T cells; further: read-out not given here; potency means the concentration at half of the fitted maximal effect; nearly all actives have a fitted effect of over 45% in size
HCMV inh: blocks human cytomegalovirus replication; HFF cells, HCMV-luciferase reporter, 72 h; stronger effect = lower value; AID 1259415; 410,000 compounds, 4.5% hits; activity change, negative = inhibition, % at 57.5 µM; in the data active means activity change below about -60%; inconclusive means no clear call, values can overlap the other calls; inactive means above about -39%
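Cell-based, HFFs, 1000 cells/well, 16 h 37C; cpds in DMSO + HCMV-luc, MOI 1 PFU/cell; 72 h 37C; OneGlo luminescence after 5 min RT; norm. to buffer vs Salinomycin 10uM.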
The depositor's hits bear a star; u = inconclusive; x = no result shown; [ ] = remark or other dose. An excerpt weighted towards active compounds, which were near 6.2% of everything screened. On the % scale 0 is the no-effect control and ±100 the full control effect.

SMILES	LASV entry inh	MARV entry inh	FMDV antiviral	HCMV inh
CSc1nn(CCC#N)c(=O)[nH]c1=O	x	x	x	2.3
COc1cc(OC)c(NC(=O)c2c(C)nn(-c3ccc(C)cc3)c2-n2cccc2)cc1Cl	-2.1%[46.1 µM]	x	-21.6%	-8.9
C[C@@H]1CN([C@@H](C)CO)C(=O)CCCn2cc(nn2)CO[C@H]1CN(C)C(=O)C1CCCCC1	x	x	x	-30.7
COc1ccc(C)cc1NC(=O)COC(=O)C1COc2ccccc2O1 (configuration not stated)	x	x	-7.0%	-91.6*
CC(C)c1cccc(-c2csc(C(O)c3ccc(F)cc3)n2)c1 (configuration not stated)	x	x	0.6%	-2.8
COc1ccc(N2CCN(C(=O)C3CCC(Cn4c(=S)[nH]c5ccccc5c4=O)CC3)CC2)cc1 (configuration not stated)	-21.3%	10.3µM*	-7.6%	-80.9*
OCC1(CCCc2ccccc2)CCN(Cc2ccc(F)cc2)CC1	-29.1%	u	-5.1%	-36.0
COc1ccc(-c2cc(-c3ccc(O)cc3)nc(N)c2C#N)cc1OC	u	4.47µM*	9.6%	0.3
O=C(/C=C/c1ccc(S(=O)(=O)N2CCOCC2)cc1)NC(=S)NCCCn1ccnc1	u	u	-10.4%	-82.4*
COc1ccc(CCNc2ncnc3c2oc2ccccc23)cc1OC	u	u	x	-91.6*
COc1cccc(NC(=O)CSc2c3c(nc4ccccc24)CCCC3)c1	u	u	31.6µM*	9.0
COc1ccc(N2CCN(CCCn3c(=S)[nH]c4ncccc4c3=O)CC2)cc1	u	4.11µM*	18.4%	u
O=C(Cn1c(-c2ccccc2)c[n+]2ccsc12)c1ccccc1	x	x	49.5%	-61.6*
CCOC(=O)N1CCN(Cc2ccc3c(c2)CN(C(=O)c2cc(-c4ccccc4)on2)CCO3)CC1	x	x	28.2µM*	x
CC(C)(C)OC(=O)N1CCC(c2c(C(=O)N3CCN(Cc4ccccc4)CC3)cnn2-c2cccc(Cl)c2)CC1	u	x	0.0%	11.3
CN1CCN(C2=C(NS(=O)(=O)c3ccccc3)C(=O)c3ccccc3C2=O)CC1	x	x	-3.2%	x
C=CCn1c(SCc2nc3ccccc3[nH]2)nnc1-c1ccc(OC)cc1	-0.3%	-26.4%	u	u
COc1ccc(CN(C)C(=O)c2ccc(OCC(=O)Nc3cccc(C(F)(F)F)c3)c(OC)c2)cc1	x	x	u	-61.9*
Cc1nc2cnc(Oc3ccccc3)nc2n(C2CC2)c1=O	x	x	-21.8%	x
CC(=O)N1Cc2cc(C(=O)NCC(F)(F)F)nc(-c3cccc(-c4cccnc4)c3)c2[C@H]1CCO	x	x	-20.5%	-7.4
CC1=C(C(=O)Nc2ccc(C)cc2C)C(c2ccccc2)n2ncc(C(=O)Nc3ccccc3)c2N1 (configuration not stated)	u	u	0.0%	-7.1
Clc1cccc(CN2CCc3c([nH]c4ccccc34)C2)c1	u	8.91µM*	-16.9%	57.3
CCC1=NN(C(=O)c2ccccc2O)C(O)(c2ccccc2)C1 (configuration not stated)	x	x	-8.0%	-75.6*
COc1cccc(CN(CC(=O)NC2CCCC2)C(=O)CCC(=O)Nc2cc(C)on2)c1	2.6%	-11.4%	-13.1%	-80.8*
O=C(NC1CC1)c1ccc2c(Cl)c3c(nc2c1)CCCC3	x	x	53.9%	-61.7*
SMILES	LASV entry inh	MARV entry inh	FMDV antiviral	HCMV inh
C=C1[C@@H](O)[C@H](Cc2ccccc2)N(Cc2ccccc2Br)S1(=O)=O	x	x	17.8µM*	32.8
COc1ccc(NC(=O)C2Cc3c(-c4ccc5c(c4)OCO5)ccnc3O2)cc1OC (configuration not stated)	x	x	11.2µM*	-89.6*
Cc1nn(C(=O)c2ccccc2)c(C)c1S(=O)(=O)N1CCOCC1	-14.7%[46.1 µM]	x	8.8%	11.1
COc1ccc(NC(=O)CN(c2ccc(OC)c(Cl)c2)S(=O)(=O)c2ccccc2)c(OC)c1	x	x	-13.0%	12.7
O=C(NCCc1ccccc1)c1ccc2c(c1)N(Cc1ccc(F)cc1Cl)C(=O)CS2	5.4%[46.1 µM]	u	-22.2%	-15.8
CCN(CC)CCNC(=O)c1cc2c(=O)n(CC)c3ccccc3c2s1	3.4%[46.1 µM]	-15.8%[46.1 µM]	2.1%	38.8
COc1ccc(C(C(=O)NCc2ccccc2)N(C(=O)Cn2nnc3ccccc32)c2ccc(OC)cc2)cc1 (configuration not stated)	5.7%[46.1 µM]	11.7%[46.1 µM]	5.5%	-12.0
CCN1CCN(S(=O)(=O)c2cc(OCC(=O)NC3CCCCC3)c(C)cc2Cl)CC1	-25.9%	u	u	-65.0*
CC1(C)CC[C@]2(C(=O)n3ccnc3)CC[C@]3(C)[C@H](C(=O)C=C4[C@@]5(C)C=C(C#N)C(=O)C(C)(C)[C@@H]5CC[C@]43C)[C@@H]2C1	2.51µM*	2.51µM*	1.41µM*	-100.5*
O=C(CN1N=C(C(F)(F)F)CC1(O)c1ccc([N+](=O)[O-])cc1)c1ccccc1 (configuration not stated)	4.1%	-8.0%	-4.6%	10.4
CCCCOc1ccccc1C1CC(=O)Nc2cc(C)c(C)cc21 (configuration not stated)	-16.5%[46.1 µM]	x	u	-27.4
Cn1cccc1/C=C1\C(=O)NC(=O)N(Cc2ccccc2)C1=O	-17.7%	-9.9%[46.1 µM]	-17.4%	-65.3*
Cc1cccc(NC(=O)CN2C(=O)CSc3ccc(S(=O)(=O)N4CCCC4)cc32)c1C	15.9%[46.1 µM]	x	-17.3%	-38.1
